Sampled rows, rich in hits. Any-hit rate of the full collection: about 3.3%.
Sm TGR inh = inhibitors of Schistosoma mansoni thioredoxin glutathione reductase; Q962Y6; purified TGR, DTNB reduction, TNB absorbance 405 nm; Potency, µM (highest dose often 114 µM), inactives show at the highest dose activity change, negative = inhibition, most hits filed as inhibitors; actives 3% (n = 360,000); AID 485364; note: % is set by controls: 0 for no effect and ±100 for the full control effect; nearly all actives have a fitted effect of over 60% in size
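Kinetic colorimetric format: TGR-catalysed, NADPH-driven DTNB reduction monitored via TNB absorbance. Enzyme dispensed at 20 nM; compound exposure 15 min at room temperature before reaction start.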
NS1 inh = influenza NS1 inhibition. Potency, µM (series often up to 46.1 µM), for the others: at the top dose activity, positive = more growth. actives 0.4% (n = 270,000); calls by dose curve; note: actives are rising curves; nearly all actives have a fitted effect of over 50% in size
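Read-out: OD600 growth recovery of NS1-expressing budding yeast. Cells grown overnight at 30C in -URA glucose medium, washed, resuspended and diluted 1:100 in 2% galactose assay medium, pH 6.0. Same strain lacking NS1 served as positive control.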
RE007 growth inh = less growth of the S. pombe RE007 Vpr strain | actives 0.21% (n = 360,000) | S. pombe RE007 Vpr strain, BacTiter-Glo ATP luminescence, 24 h | Potency, µM (titrated, usually from 92.2 µM), inactives show at the top dose activity change, negative = less growth, actives largely listed as inhibitors | AID 651644; active = well fitted falling curve with a large enough effect; inconclusive = small, poorly fitted or top-dose-only effect; inactive = no such curve, though single readings can be large or run the other way; note: % is set by controls: 0 for no effect and ±100 for the full control effect; nearly all actives have a fitted effect of over 50% in size
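Fission yeast RE007 carrying one integrated HIV-1 vpr copy, seeded at OD 0.01 in PMG+AL medium with 23 nL pinned compound. Grown 24 h at 30 degrees; viability read by BacTiter-Glo luminescence after 5 min.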
LmPK inhibitor = blocks Leishmania mexicana pyruvate kinase activity. Potency, µM (top dose mostly 57.5 µM), for inactives: at the highest dose activity change, negative = inhibition, actives largely listed as inhibitors. AID 1721. purified LmPK, Kinase-Glo ATP luminescence, 1 h. actives 0.37% (n = 290,000). Q27686; note: % is set by controls: 0 for no effect and ±100 for the full control effect
Target sequence (Q27686 whole entry, looked up): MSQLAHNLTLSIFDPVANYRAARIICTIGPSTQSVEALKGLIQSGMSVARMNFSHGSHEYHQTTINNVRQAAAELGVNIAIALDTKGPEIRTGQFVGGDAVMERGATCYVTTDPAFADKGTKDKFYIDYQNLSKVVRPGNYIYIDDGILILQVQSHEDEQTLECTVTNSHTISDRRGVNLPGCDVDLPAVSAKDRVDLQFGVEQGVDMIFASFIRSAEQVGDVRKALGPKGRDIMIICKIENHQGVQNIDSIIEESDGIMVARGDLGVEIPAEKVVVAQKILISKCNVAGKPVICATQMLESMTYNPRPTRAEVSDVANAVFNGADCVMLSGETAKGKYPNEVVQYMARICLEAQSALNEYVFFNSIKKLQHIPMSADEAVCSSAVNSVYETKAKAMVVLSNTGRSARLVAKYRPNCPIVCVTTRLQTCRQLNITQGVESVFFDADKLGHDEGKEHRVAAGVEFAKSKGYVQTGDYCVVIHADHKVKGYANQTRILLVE
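qHTS format; LmPK 0.1 nM; substrates PEP 0.5 mM and ADP 0.1 mM. One-hour room-temperature incubation, then coupled luciferase luminescence; 0.5 nM enzyme wells mark activation.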
SARS PLpro yeast = SARS-CoV PLP inhibition in yeast. S. cerevisiae expressing SARS-CoV PLpro, growth rescue. Potency, µM (doses to about 32.9 µM), for inactives: at the top dose activity, positive = growth rescue, most hits filed as activators. actives 0.19% (n = 330,000). AID 485353; calls by dose curve; note: 0% is about no effect; nearly all actives have a fitted effect of over 55% in size
Tb PYK inh = T. brucei pyruvate kinase inhibition; TbPYK enzyme, Kinase-Glo Plus ATP luminescence, 45 min; Potency, µM (highest dose often 76.8 µM), for inactives: top-dose activity, negative = inhibition, hits mostly inhibitors; actives 0.12% (n = 410,000); AID 624173; note: % is set by controls: 0 for no effect and ±100 for the full control effect; nearly all actives have a fitted effect of over 50% in size
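Assay buffer: 50 mM TEA pH 7.2, 100 mM KCl, 10 mM MgCl2, 0.05% BSA, 0.01% Tween-20. Pyruvate kinase from T. brucei plus substrate met compound, then ADP (130 uM final). Luminescence was read post 45 min RT.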
An asterisk follows results filed as active; ? = inconclusive; . = no result given; ! = not confirmed by another sample; [ ] = another dose, or the depositor's remark. Unless noted, calls come from the whole dose curve; as a rule, active = well fitted curve in the direction sought with a large enough effect; inconclusive = small, poorly fitted or top-dose-only effect, or another doubt; inactive = no such curve, though single readings can be large; an effect the other way counts as inactive or inconclusive. Potency is the fitted concentration of half-maximal effect.

SMILES	Sm TGR inh	NS1 inh	RE007 growth inh	LmPK inhibitor	SARS PLpro yeast	Tb PYK inh
Cc1ccc(C)c(-n2c(-c3csc(C)c3C)n[nH]c2=S)c1	9%	15%	5%	7.1µM*	-5%	?
Cc1cccc(NC(c2ccccc2F)c2ccc3ccc(C)nc3c2O)n1 (stereo unspecified)	5µM*	.	.	.	.	-1%
Cc1cccc(N(C)S(=O)(=O)c2nnc(NC(=O)C(C)Oc3ccccc3)s2)c1 (stereo unspecified)	?	.	.	.	.	-4%
COCC1=C(C(=O)OC(C)OC(=O)OC(C)C)N2C(=O)C(NC(=O)/C(=N/OC)c3csc(N)n3)[C@H]2SC1 (stereo partly specified)	.	.	.	.	.	-10%
CC(=O)[C@]1(O)Cc2c(O)c3c(c(O)c2[C@@H](O[C@H]2C[C@H](N)[C@H](O)[C@H](C)O2)C1)C(=O)c1c(O)cccc1C3=O	.	.	.	.	.	-6%
CCSc1nnc([C@@H](N)Cc2c[nH]c3ccccc23)o1	7%	-9%	-9%	-1%	-10%	4%
O=C(OCC(=O)N1CCN(C(=O)c2ccco2)CC1)c1cc(S(=O)(=O)Nc2ccc(Cl)cc2)ccc1O	45µM*	-23%	-4%	13%	3%	4%
C=CCOC(=O)C(C#N)c1nc2ccccc2nc1N1CCN(c2ccccc2OC)CC1 (stereo unspecified)	-2%	?	-1%	2%	2%	-4%
O=C(c1cccc(S(=O)(=O)N2CCc3ccccc32)c1)N1CCN(c2ccccc2)CC1	40µM*	.	-3%	.	-1%	0%
COc1ccc2c(c1)CCc1c-2nc2ccccc2c1N1CCOCC1	40µM*	-11%	-14%	-2%	-1%	-3%
CCOc1ccc(OCC)c(Nc2cc(C)nc3nc(-c4ccco4)nn23)c1	?	.	.	.	.	-1%
COc1ccc(C2=NN(C(=O)CSc3nc4ncc(Cl)cc4[nH]3)C(c3ccco3)C2)cc1 (stereo unspecified)	28µM*	.	1%	2%	-1%	-19%
Cc1cc(C)c2[nH]c(=O)c(C(c3nnnn3CC3CCCO3)N3CCCC(C)C3)cc2c1 (stereo unspecified)	13µM*	-21%	8%	-2%	0%	-4%
O=CNc1ccc(OC(=O)c2cncc(Br)c2)cc1	3%	5%	15%	-3%	6%	-3%
Cc1cc(C)c2c(=O)n(CC(=O)Nc3cccc(Cl)c3C)sc2n1	-36%	-53%	?	?	-17%	?
O=C(CSc1nc2ccc(Cl)cc2[nH]1)NCc1ccco1	14µM*	-7%	-4%	0%	-3%	1%
COCCNC(=O)c1ccc(C2SCC(=O)N2Cc2ccco2)cc1 (stereo unspecified)	22µM*	4%	-5%	1%	0%	-17%
COc1ccc(/C=C2\N=C(C)OC2=O)cc1[N+](=O)[O-]	10µM*	3%	2%	2%	0%	-8%
CCOC(=O)/C=C/C(=O)OCC(=O)Nc1ccc(OC)c(Cl)c1	18µM*	-51%	-3%	0%	-26%	-2%
COc1ccc(Cl)cc1NC(=O)CCc1c(C)nc2c(c1C)c(=O)n(C)c(=O)n2C	4%	.	.	.	.	1%
CCCOC(=O)c1cc(-c2ccc(/C=C3/C(=O)N(C)C(=O)C(C#N)=C3C)o2)ccc1Cl	.	.	2%	.	.	-18%
CSc1ccc(C2NC(=O)c3ccccc3N2)cc1 (stereo unspecified)	.	.	6%	.	.	-2%
O=C(CCCCn1c(=O)c2ccccc2n(CC(=O)Nc2ccccc2)c1=O)NCc1ccccc1Cl	5%	.	.	.	.	-4%
O=C1C=CC(O)(c2cc(=O)c3c(O)cc(O)cc3o2)C=C1	35µM*	?	2%	-5%	-7%	-18%
Cc1cccc(NC(=O)C2CC(=O)n3cnnc3S2)c1 (stereo unspecified)	0.4µM*	-3%	-26%	8%	-20%	-13%
SMILES	Sm TGR inh	NS1 inh	RE007 growth inh	LmPK inhibitor	SARS PLpro yeast	Tb PYK inh
CCn1nc(C)cc1C(=O)Sc1cccc(Cl)c1	6.3µM*	-32%	-28%	-4%	2%	5%
CCCN(CC(=O)Nc1ccccc1C)C(=O)c1ccc(-c2ccc([N+](=O)[O-])cc2)o1	6.3µM*	.	6%	.	-8%	-29%
Cc1ccc(NCCC(=O)c2ccc(Br)cc2)cc1	7.1µM*	-3%	-19%	0%	-7%	5%
CN1CCO/C1=C(\C(Cl)=C(Cl)Cl)[N+](=O)[O-]	32µM*	.	-20%	-3%	0%	6%
O=C(Cc1cc(=O)[nH][nH]1)N/N=C/c1c(F)cccc1Cl	4%	.	9%	10%	7%	-5%
O=c1oc2c(CN3CCOCC3)c(O)c(Cl)cc2c2c1CCCC2	45µM*	-73%	1%	-3%	-19%	-2%
Nc1nc(CCl)nc(N(c2ccccc2)c2ccccc2)n1	11µM*	?	2%	1%	2%	-6%
Cc1cc(C(=O)CN2CC(C)OC(C)C2)c(C)n1-c1ccccc1 (stereo unspecified)	45µM*	8%	-6%	-2%	0%	-2%
COc1ccc(Nc2cc(C(=O)NCCCN3CCN(c4ccc(OC)cc4)CC3)c3ccccc3n2)cc1	2%	.	.	.	.	1%
Cc1ccc(NC(=O)Cn2c(=O)n(Cc3ccco3)c(=O)c3oc4ccccc4c32)cc1C	-3%	.	.	.	.	-4%
CCOc1cc(C2c3c(n[nH]c3C)C(=O)N2c2ccc(Br)cc2)ccc1O (stereo unspecified)	11µM*	4%	-9%	1%	6%	2%
Fc1cccc(CN2CCc3nc(Nc4ccc5c(c4)OCCO5)ncc3C2)c1F	3%	.	.	.	.	-4%
FC(F)Oc1ccccc1NC(=S)Nc1cccnc1	22µM*	.	9%	11%	3%	-4%
N#Cc1ccc(N=c2ssnc2Cl)cc1	?	-109%	35µM*!	-2%	-6%	14µM*
COc1ccc(-c2cc(C(F)F)n3ncc(C(=O)Nc4cc(OC)ccc4OC)c3n2)cc1	1%	.	.	.	.	-5%
CCOC(=O)CC(S(=O)(=O)c1ccccc1)S(=O)(=O)c1ccccc1	.	.	2µM*	.	.	-5%
O=C(NC(=S)Nc1ccc2c(c1)OCO2)c1ccccc1	14µM*	-3%	-4%	-2%	5%	-15%
Cc1nn(-c2ccccc2)c2nc(C(F)(F)F)[nH]c(=O)c12	-1%	-15%	7%	1%	17%	5%

Screening data deposited in PubChem BioAssay by National Center for Advancing Translational Sciences (NCATS).
